Data as given in PubChem BioAssay (NCATS).
Results filed as inconclusive are left out. Entries that show only a call come without a potency. Some compounds were tested as several samples or in several runs, with calls that do not always agree. Unmarked numbers belong to inactive results. Calls of active or inactive are those of the source. Unless noted, calls follow the shape of the dose curve; as a rule, active = well fitted curve in the direction sought with a large enough effect; inconclusive = small, poorly fitted or top-dose-only effect, or another doubt; inactive = no such curve, though single readings can be large; an effect the other way counts as inactive or inconclusive.

Assays:
[1] = target: ATP-dependent 6-phosphofructokinase (Trypanosoma brucei brucei) (UniProt O15648); assay: qHTS Assay to Find Inhibitors of T. brucei phosphofructokinase: hit validation (AID 492961);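 also: luminescence reports ADP formed as PFK phosphorylates fructose-6-phosphate with ATP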
In short: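 Compounds titrated; %activity normalized to 0x and 1x enzyme controls, curve-fitted. Readout: ADP-Glo luminescence after 45 min room-temperature reaction of 1.25 nM PFK, 0.1 mM ATP, 0.5 mM F6P, pH 8.0.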

[2] = target: Luciferin 4-monooxygenase (Photinus pyralis) (UniProt P08659); assay: Biochemical firefly luciferase enzyme assay for NPC (AID 624030); also: nearly all actives have a fitted effect of over 70% in size; also: potency is read from the fitted curve at half-maximal effect
In short: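 Purified P. pyralis luciferase at 10 nM in 50 mM Tris Acetate (final), luminescence read within 5 minutes of enzyme addition to compounds. Activity normalised to PTC124 versus DMSO; concentration-response curves classed by r2, magnitude and activity.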

[3] = S16 Schwann cell PMP22 intronic element beta-lactamase assay (AID 624044; calls by dose curve; also: nearly all actives have a fitted effect of over 15% in size); settings: S16 rat Schwann cells, PMP22 element beta-lactamase FRET, 24 h
In short: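 Rat S16 Schwann cells with beta-Lac driven by a PMP22 intronic element, compound-treated 24 h at 37 °C. LiveBLAzer FRET B/G read: 460 nm normalized to potassium clavulanate vs DMSO; 535 nm FRET as viability; concentration-effect curves classified.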

[4] = qHTS profiling for inhibitors of Plasmodium falciparum proliferation (AID 504749); also: nearly all actives have a fitted effect of over 60% in size; also: potency is read from the fitted curve at half-maximal effect; settings: P. falciparum in erythrocytes, SYBR Green DNA, 72 h, at 28.7 µM (top of the series)
In short: (§1)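 Readout was DNA-dye fluorescence from lysed cultures, ex 485/em 535 nm. Parasitized red cells had grown 72 h with compound; data scaled between 0.29 uM artemisinin and DMSO wells and corrected using vehicle-only plates.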

CP192 = assay: as above; settings: P. falciparum in erythrocytes, SYBR Green DNA, 72 h; series mostly up to 28.7 µM
In short: as §1

CP201 = assay: as above; settings: P. falciparum in erythrocytes, SYBR Green DNA, 72 h; series mostly up to 28.7 µM
In short: as §1

CP262 = assay: as above; settings: P. falciparum in erythrocytes, SYBR Green DNA, 72 h; series mostly up to 28.7 µM
In short: as §1

CP269 = assay: as above; settings: P. falciparum in erythrocytes, SYBR Green DNA, 72 h; series mostly up to 28.7 µM
In short: as §1

CP305 = assay: as above; settings: P. falciparum in erythrocytes, SYBR Green DNA, 72 h; series mostly up to 28.7 µM
In short: as §1

CP315 = assay: as above; settings: P. falciparum in erythrocytes, SYBR Green DNA, 72 h; series mostly up to 28.7 µM
In short: as §1

CP325 = assay: as above; settings: P. falciparum in erythrocytes, SYBR Green DNA, 72 h; series mostly up to 28.7 µM
In short: as §1

CP329 = assay: as above; settings: P. falciparum in erythrocytes, SYBR Green DNA, 72 h; series mostly up to 28.7 µM
In short: as §1

Dd2 = assay: as above; settings: P. falciparum in erythrocytes, SYBR Green DNA, 72 h; series mostly up to 28.7 µM
In short: as §1

FAB9 = assay: as above; settings: P. falciparum in erythrocytes, SYBR Green DNA, 72 h; series mostly up to 28.7 µM
In short: as §1

PC49 = assay: as above; settings: P. falciparum in erythrocytes, SYBR Green DNA, 72 h; series mostly up to 28.7 µM
In short: as §1

[5] = qHTS for Inhibitors of Plasmodium falciparum (DD2) proliferation (AID 504314);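 also: parasite DNA measured by SYBR Green fluorescence after red cell lysis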
In short: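 Quantitative HTS growth inhibition: SYBR Green I binding to parasite DNA after 72 h drug exposure of infected erythrocytes (0.3% parasitemia, 2.5% hematocrit). Signals normalized per plate to inhibitor and vehicle wells.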

[6] = qHTS for Inhibitors of Plasmodium falciparum (GB4) proliferation (AID 504315); also: potency is read from the fitted curve at half-maximal effect; nearly all actives have a fitted effect of over 50% in size
In short: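 Erythrocytes infected with P. falciparum line (0.3% parasitemia, 2.5% hematocrit final) incubated with compounds 72 h at 37 °C, 5% CO2; SYBR Green lysis buffer added, fluorescence read next day. Normalized to 0.29 uM artemisinin and DMSO.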

[7] = ratio activity, negative = inhibition: at 38.3 µM (top of the series)

Chain of ATP-dependent 6-phosphofructokinase (Trypanosoma brucei brucei) (O15648 whole entry, looked up): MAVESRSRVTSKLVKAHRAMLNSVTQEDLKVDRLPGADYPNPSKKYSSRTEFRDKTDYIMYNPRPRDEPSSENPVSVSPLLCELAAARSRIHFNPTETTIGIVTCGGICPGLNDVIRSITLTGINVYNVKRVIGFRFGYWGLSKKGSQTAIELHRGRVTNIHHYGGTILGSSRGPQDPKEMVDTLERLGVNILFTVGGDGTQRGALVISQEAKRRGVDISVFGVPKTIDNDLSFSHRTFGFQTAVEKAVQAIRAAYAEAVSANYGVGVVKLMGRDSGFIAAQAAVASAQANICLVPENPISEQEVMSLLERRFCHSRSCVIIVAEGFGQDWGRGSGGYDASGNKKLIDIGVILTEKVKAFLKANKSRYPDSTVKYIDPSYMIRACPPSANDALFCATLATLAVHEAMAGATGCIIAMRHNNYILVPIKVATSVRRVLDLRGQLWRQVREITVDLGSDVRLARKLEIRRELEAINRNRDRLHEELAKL
Chain of Luciferin 4-monooxygenase (Photinus pyralis) (P08659 whole entry, looked up): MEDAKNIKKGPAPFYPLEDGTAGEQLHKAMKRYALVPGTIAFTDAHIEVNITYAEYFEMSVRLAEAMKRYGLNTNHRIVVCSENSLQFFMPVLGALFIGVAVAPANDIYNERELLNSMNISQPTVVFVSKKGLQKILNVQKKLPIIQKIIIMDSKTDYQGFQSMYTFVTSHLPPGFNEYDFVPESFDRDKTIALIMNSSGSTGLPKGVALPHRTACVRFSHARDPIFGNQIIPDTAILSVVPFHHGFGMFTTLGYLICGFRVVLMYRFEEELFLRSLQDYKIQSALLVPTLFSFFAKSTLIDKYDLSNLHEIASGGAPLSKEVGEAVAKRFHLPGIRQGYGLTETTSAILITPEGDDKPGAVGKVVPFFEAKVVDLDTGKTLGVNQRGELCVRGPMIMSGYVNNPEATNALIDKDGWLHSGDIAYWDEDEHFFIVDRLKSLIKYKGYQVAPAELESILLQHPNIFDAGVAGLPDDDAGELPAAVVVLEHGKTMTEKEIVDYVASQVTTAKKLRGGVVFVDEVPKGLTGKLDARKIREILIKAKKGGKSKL

| SMILES | Potency [1] | Potency [2] | Potency [3, 7] | activity, negative = inhibition ([4]; parasite line A) | activity, negative = inhibition ([4]; parasite line B) | Potency (CP192) | Potency (CP201) | Potency (CP262) | Potency (CP269) | Potency (CP305) | Potency (CP315) | Potency (CP325) | Potency (CP329) | Potency (Dd2) | Potency (FAB9) | Potency (PC49) | ratio activity, negative = inhibition ([3]; at 38.3 µM (top of the series)) | ratio activity, negative = inhibition [3, 7] | Potency [5] | Potency [6] |
| --- | --- | --- | --- | --- | --- | --- | --- | --- | --- | --- | --- | --- | --- | --- | --- | --- | --- | --- | --- | --- |
| Cn1cc(C(=O)[C@@H]2CCc3[nH]cnc3C2)c2ccccc21 | inactive | inactive | inactive | 5.71% | 16.1% | inactive | inactive | inactive | inactive | inactive | inactive | inactive | inactive | inactive | inactive | inactive | – | – | – | – |
| Cc1cnc(NC(=O)C2C(=O)c3ccccc3S(=O)(=O)N2C)s1 (stereo not drawn) | inactive | – | inactive | -14.2% | – | inactive | inactive | inactive | inactive | inactive | inactive | inactive | inactive | inactive | inactive | inactive | – | – | – | – |
| CC(C)(C)NC[C@H](O)CSc1nc(-c2ccc(C(N)=O)s2)cs1 | inactive | inactive | inactive | -8.78% | -3.22% | inactive | inactive | inactive | inactive | inactive | inactive | inactive | inactive | inactive | inactive | inactive | – | – | – | – |
| CCCSS/C(CCO)=C(/C)N(C=O)Cc1cnc(C)nc1N | inactive | inactive | – | -20.8% | -22.2% | inactive | inactive | inactive | inactive | inactive | inactive | inactive | inactive | inactive | inactive | inactive | – | – | – | – |
| C=C1/C(=C\C=C2/CCC[C@]3(C)[C@@H]([C@H](C)/C=C/[C@@H](O)C4CC4)CC[C@@H]23)C[C@@H](O)C[C@@H]1O | inactive | inactive | inactive | -4.72% | -23.6% | inactive | inactive | inactive | inactive | inactive | inactive | inactive | inactive | inactive | inactive | inactive | – | – | – | – |
| C[C@]12CCC(=O)C=C1[C@@H]1C[C@H]1[C@H]1[C@@H]3[C@@H]4C[C@H]4[C@@]4(CCC(=O)O4)[C@@]3(C)CC[C@@H]12 | inactive | inactive | inactive | -2.83% | -11.7% | inactive | inactive | inactive | inactive | inactive | inactive | inactive | inactive | inactive | inactive | inactive | – | – | – | – |
| C#C[C@]1(O)CC[C@H]2[C@H]3[C@H](CC[C@@]21C)C1=C(CC(=O)CC1)C[C@@H]3C | inactive | – | – | -14.8% | -21.9% | inactive | inactive | inactive | inactive | inactive | inactive | inactive | inactive | inactive | inactive | inactive | – | – | – | – |
| CC1=C[C@@H](O)CC(C)(C)[C@@H]1/C=C/C(C)=C/C=C/C(C)=C/C=C/C=C(C)/C=C/C=C(C)/C=C/C1=C(C)C[C@H](O)CC1(C)C | inactive | inactive | inactive | -23.3% | – | inactive | inactive | inactive | inactive | inactive | inactive | inactive | inactive | 12.6 µM (active) | – | 10 µM (active) | – | – | – | – |
| C/C(=C(/CCOC(=O)C(C)C)SS/C(CCOC(=O)C(C)C)=C(\C)N(C=O)Cc1cnc(C)nc1N)N(C=O)Cc1cnc(C)nc1N | inactive | inactive | inactive | – | -17.2% | inactive | inactive | – | inactive | inactive | inactive | inactive | – | inactive | inactive | inactive | – | – | – | – |
| CC1=C(C/C=C(\C)CCCC(C)CCCC(C)CCCC(C)C)C(=O)c2ccccc2C1=O (stereo not drawn) | inactive | inactive | inactive | -26.3% | – | inactive | inactive | inactive | inactive | inactive | inactive | inactive | inactive | 8.91 µM (active) | inactive | inactive | – | – | – | – |
| C[C@H](CN1c2ccccc2Sc2cccnc21)N(C)C | inactive | inactive | inactive | -16.9% | -1.99% | – | – | inactive | – | – | – | – | – | 4.47 µM (active) | inactive | inactive | – | – | – | – |
| CC1=C(c2ccc(NN=C(C#N)C#N)cc2)NNC(=O)C1 | inactive | 14.4 µM (active) | inactive | -7.66% | 20.7% | inactive | inactive | inactive | inactive | inactive | inactive | inactive | inactive | inactive | inactive | inactive | – | – | – | – |
| OCC(O)C(O)C(O)C(O)CO (stereo not drawn) | inactive | inactive | – | – | 7.82% | inactive | inactive | inactive | inactive | inactive | inactive | inactive | inactive | inactive | inactive | inactive | -3.36% | 1.06% (active) | – | – |
| CCC(C)C(N)C(=O)O (stereo not drawn) | inactive | – | – | – | -1.6% | inactive | inactive | inactive | inactive | inactive | inactive | inactive | inactive | inactive | inactive | inactive | – | – | – | – |
| CC1OC(OC2C(O)CC(OC3C(O)CC(OC4CCC5(C)C(CCC6C5CCC5(C)C(C7=CC(=O)OC7)CCC65O)C4)OC3C)OC2C)CC(O)C1O (stereo not drawn) | inactive | inactive | inactive | 1.31% | 5.82% | inactive | inactive | inactive | inactive | inactive | inactive | inactive | inactive | – | inactive | inactive | – | – | – | – |
| CC1CN(c2c(F)c(N)c3c(=O)c(C(=O)O)cn(C4CC4)c3c2F)CC(C)N1 (stereo not drawn) | inactive | inactive | inactive | -2.02% | 11% | inactive | inactive | inactive | inactive | inactive | inactive | inactive | inactive | inactive | inactive | inactive | – | – | – | – |
| CCOc1ccccc1O[C@@H](c1ccccc1)[C@@H]1CNCCO1 | inactive | inactive | inactive | -12.8% | – | inactive | inactive | inactive | inactive | inactive | inactive | inactive | inactive | 0.0794 µM (active) | inactive | 2.24 µM (active) | – | – | – | – |
| C/C=C1/NN(CCCN2CCN(c3cccc(Cl)c3)CC2)C(=O)N1CCOc1ccccc1 | inactive | inactive | inactive | -8.67% | 7.5% | inactive | inactive | inactive | inactive | inactive | inactive | inactive | inactive | – | inactive | inactive | – | – | – | – |
| CC#CCN1c2ccccc2[C@]23C[C@@H](C(=O)OC)N(S(=O)(=O)c4ccc(C)cc4)C2=NC(C(=O)OC)=C(C(=O)OC)[C@H]13 | – | – | – | – | – | – | – | – | – | – | – | – | – | – | – | – | – | – | inactive | 1.69 µM (active) |
| COC(=O)C1=C(C(=O)OC)[C@@H]2Nc3ccccc3[C@@]23C[C@@H](C(=O)OC)N(S(=O)(=O)c2ccc4c(c2)OCCN4C)C3=N1 | – | – | – | – | – | – | – | – | – | – | – | – | – | – | – | – | – | – | inactive | 1.69 µM (active) |
| CCC(=O)OC1C(N(C)C)CC(C)O[C@H]1O[C@H]1[C@H](C)[C@@H](O[C@H]2CC(OC)[C@@H](O)C(C)O2)[C@H](C)C(=O)O[C@@H](CC)[C@](C)(O)[C@@H](O)[C@H](C)C(=O)[C@@H](C)C[C@]1(C)O (stereo partly drawn) | inactive | inactive | – | – | – | inactive | inactive | inactive | – | inactive | inactive | inactive | – | 12.6 µM (active) | inactive | inactive | – | – | – | – |
| C=CCN1CC(C(=O)N(CCCN(C)C)C(=O)NCC)CC2c3cccc4[nH]cc(c34)CC21 (stereo not drawn) | inactive | inactive | inactive | – | -28.9% | inactive | inactive | inactive | inactive | inactive | inactive | inactive | inactive | 8.91 µM (active) | inactive | inactive | – | – | – | – |
| C=C1N[C@]2(C(=O)COC(C)=O)[C@@H](C[C@H]3[C@@H]4CCC5=CC(=O)C=C[C@]5(C)[C@H]4[C@@H](O)C[C@@]32C)O1 | inactive | inactive | inactive | – | -29.8% | inactive | – | – | – | – | inactive | – | – | inactive | inactive | inactive | – | – | – | – |
